Compounds with a hit are over-represented: about 9.2% of the library has one in this group of screens.
Rab9 promoter act: qHTS Assay for Rab9 Promoter Activators; Huh7 Rab9 promoter-luciferase reporter, luminescence, 24 h; Potency, µM (top dose mostly 9.22 µM), actives largely listed as activators; actives 2.8% (n = 320,000); AID 485297, 2010; note: nearly all actives have a fitted effect of over 60% in size
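Cell-based reporter: Huh7 stable for Rab9 promoter-driven luciferase, plated in reduced-serum medium with 10% FBS at 1500 cells/well, compound-treated 24 h at 37 °C, luminescence read after 10 min reagent.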
ELG1 genotoxic: qHTS screen for small molecules that induce genotoxicity in human embryonic kidney (HEK293T) cells expressing luciferase-tagged ELG1; HEK293T ELG1-luciferase reporter, luminescence, 16 h; Potency, µM (top dose mostly 46 µM), actives largely listed as activators; actives 1.3% (n = 330,000); note: nearly all actives have a fitted effect of over 60% in size
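HEK293T cells expressing luciferase-tagged ELG1 were exposed to compound or DMSO vehicle for 16 hr at 37 °C and 5% CO2. Luciferase activity was then measured with ONE-Glo after 30 min at room temperature.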
FLuc counter: qHTS profiling assay for firefly luciferase inhibitor/activator using purifed enzyme and Km concentrations of substrates (counterscreen for miR-21 project); actives 6.9% (n = 360,000); Potency, µM (top dose mostly 57.5 µM), usual class: inhibitors; Luciferin 4-monooxygenase (Photinus pyralis), P08659; purified FLuc, Km substrates, luminescence inhibition; AID 588342, 2011; note: nearly all actives have a fitted effect of over 55% in size
Target sequence (P08659 whole entry, looked up): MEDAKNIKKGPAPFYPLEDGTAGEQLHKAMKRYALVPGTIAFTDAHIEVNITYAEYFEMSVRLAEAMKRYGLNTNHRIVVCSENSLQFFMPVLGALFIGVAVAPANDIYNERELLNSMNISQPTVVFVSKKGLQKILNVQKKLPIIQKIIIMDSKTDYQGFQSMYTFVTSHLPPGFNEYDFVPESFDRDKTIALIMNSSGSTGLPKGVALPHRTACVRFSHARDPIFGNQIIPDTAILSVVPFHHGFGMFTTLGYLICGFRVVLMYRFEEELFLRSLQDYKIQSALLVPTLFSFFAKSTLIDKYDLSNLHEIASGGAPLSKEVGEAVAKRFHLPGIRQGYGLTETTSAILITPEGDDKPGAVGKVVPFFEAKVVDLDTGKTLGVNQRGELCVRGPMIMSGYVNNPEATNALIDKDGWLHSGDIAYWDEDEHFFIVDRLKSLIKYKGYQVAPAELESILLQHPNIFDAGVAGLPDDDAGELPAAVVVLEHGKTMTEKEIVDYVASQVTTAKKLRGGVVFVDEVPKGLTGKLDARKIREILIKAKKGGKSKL
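Biochemical qHTS of compounds, final roughly 60 µM downward over six points, against 10 nM purified firefly luciferase using Km concentrations of substrates (10 uM D-luciferin, 10 uM ATP) in Tris acetate pH 7.5 buffer; luminescence output.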
SMN2 splice enh: qHTS Assay for Enhancers of SMN2 Splice Variant Expression. actives 2.8% (n = 210,000). AID 1458, 2008. Potency, µM (doses to about 46.1 µM), actives largely listed as activators. HEK293 SMN2-luciferase splicing reporter, luminescence, 30-36 h; note: nearly all actives have a fitted effect of over 55% in size
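HEK293 cells carry an SMN2 […]–luciferase reporter in which exon 7 inclusion puts luciferase in frame. Cells were plated 10-12 h before compound addition, then incubated 30-36 h at 37C. ONE-Glo luminescence was read; sodium butyrate at 4.5 mM final served as control.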
NPC1 promoter act: qHTS Assay for NPC1 Promoter Activators. Huh7 NPC1 promoter luciferase reporter, 24 h. Potency, µM (series often up to 9.22 µM), actives largely listed as activators. actives 2.4% (n = 320,000). AID 485313, 2010; note: nearly all actives have a fitted effect of over 60% in size
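Luminescence read-out of NPC1 promoter-driven luciferase in stably transfected Huh7 cells; compounds delivered in DMSO and left 24 h at 37C, 5% CO2, qHTS titration format.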
ELG1 repair inh: qHTS screen for small molecules that inhibit ELG1-dependent DNA repair in human embryonic kidney (HEK293T) cells expressing luciferase-tagged ELG1; HEK293T ELG1-luciferase reporter, luminescence, 16 h; DNA damage induced by 5-fluorouridine; Potency, µM (highest dose often 46.1 µM), actives largely listed as inhibitors; actives 2.3% (n = 330,000); AID 504467, 2011; note: nearly all actives have a fitted effect of over 55% in size
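Reporter activity after DNA damage by 5-fluorouridine is monitored. Compound-treated cells incubate 16 hr at 37 °C, then ONE-Glo is added for 30 min before luminescence reading.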
Of the large screens only hits and unclear results are named; the others gave an inactive call. Calls come from the whole dose curve; as a rule, active = well fitted curve in the direction sought with a large enough effect; inconclusive = small, poorly fitted or top-dose-only effect, or another doubt; inactive = no such curve, though single readings can be large; an effect the other way counts as inactive or inconclusive.

COc1ccc(-n2nc(C(=O)Nc3ccc(OC)c(OC)c3)c3c4ccccc4n(C)c3c2=O)cc1	ELG1 repair inh 8.2µM
Cc1cccc(NC(=O)CNC(=O)c2ccc3c(c2)OCO3)n1	none (no result: SMN2 splice enh)
COc1ccc(Cl)cc1NC(=O)c1cc2nc(-c3ccc(C)cc3)cc(C(F)(F)F)n2n1	none (no result: Rab9 promoter act, ELG1 genotoxic, NPC1 promoter act, ELG1 repair inh)
O=C(NOCc1ccccc1)c1ccc(Cl)cc1	Rab9 promoter act 0.5µM, ELG1 genotoxic inconclusive, FLuc counter 1.2µM, NPC1 promoter act 0.71µM, ELG1 repair inh inconclusive (no result: SMN2 splice enh)
Cc1cccc2[nH]c(-c3ccc(NC(=O)c4ccco4)cc3)nc12	Rab9 promoter act 1µM, ELG1 genotoxic inconclusive, FLuc counter 4.78µM, SMN2 splice enh 14.1µM, NPC1 promoter act 2.24µM, ELG1 repair inh inconclusive
CCOC(=O)c1cc(-c2ccccc2)n(-c2cccc(C(=O)Nc3cccc(F)c3)c2)c1C	none (no result: Rab9 promoter act, ELG1 genotoxic, SMN2 splice enh, NPC1 promoter act, ELG1 repair inh)
Cc1ccc(C(=O)N/N=C/c2ccc([N+](=O)[O-])s2)cc1	none
CCCc1cc(C(=O)Nc2cccc(Cl)c2C)no1	Rab9 promoter act inconclusive, ELG1 genotoxic 18µM, FLuc counter 24µM, NPC1 promoter act inconclusive, ELG1 repair inh inconclusive (no result: SMN2 splice enh)
Cc1cccc(N2CC(C(=O)Nc3ccccc3N3CCOCC3)CC2=O)c1C (centres undefined)	none (no result: Rab9 promoter act, FLuc counter, SMN2 splice enh, NPC1 promoter act)
COC(=O)[C@@H]1C2CC3c4[nH]c5cc(OC)ccc5c4CCN3CC2C[C@H](OC(=O)c2cc(OC)c(OC)c(OC)c2)C1OC (some centres undefined)	none (no result: Rab9 promoter act, ELG1 genotoxic, FLuc counter, NPC1 promoter act, ELG1 repair inh)
COc1ccccc1C1N=C(c2ccccc2C)NO1 (centres undefined)	Rab9 promoter act inconclusive, ELG1 genotoxic 10.3µM, FLuc counter 8.49µM, ELG1 repair inh inconclusive (no result: SMN2 splice enh)
CCOc1ccccc1Nc1nnc(SCc2nnc(-c3cc(OC)c(OC)c(OC)c3)o2)s1	ELG1 repair inh 5.8µM
COc1ccc(C(=O)c2c[nH]c(C(=O)NCCCn3ccnc3)c2)cc1	none
N#C/C(=C/c1ccc(N2CCOCC2)o1)c1nc2ccccc2[nH]1	Rab9 promoter act 1µM, ELG1 genotoxic 2.3µM, FLuc counter 0.54µM, SMN2 splice enh 2µM, NPC1 promoter act 3.5µM, ELG1 repair inh inconclusive
COc1ccc(-c2cc(=Nc3ccc(C)cc3)c3ccccc3o2)cc1	ELG1 repair inh inconclusive
CC(C)(C)OC(=O)C[C@H]1C/C=C\C[C@H](CC(=O)N(CCO)Cc2ccccc2)C(=O)N[C@@H](c2ccccc2)COC1=O	ELG1 repair inh 8.2µM (no result: Rab9 promoter act, FLuc counter, SMN2 splice enh, NPC1 promoter act)
CCN(CC)S(=O)(=O)c1ccc(C(=O)NNC2=NS(=O)(=O)c3ccccc32)cc1	none (no result: SMN2 splice enh)
Cc1ccc(NC(=O)c2nc(S(C)(=O)=O)ncc2N(Cc2ccc(C(C)(C)C)cc2)Cc2ccco2)cc1C	none (no result: Rab9 promoter act, ELG1 genotoxic, SMN2 splice enh, NPC1 promoter act, ELG1 repair inh)
O=c1cc(-c2ccccc2O)oc2cc(O)ccc12	SMN2 splice enh 25µM (no result: Rab9 promoter act, ELG1 genotoxic, FLuc counter, NPC1 promoter act, ELG1 repair inh)
O=C1c2ccccc2-c2nc3ccccc3cc21	Rab9 promoter act 5.01µM, ELG1 genotoxic inconclusive, FLuc counter 2.13µM, NPC1 promoter act 3.55µM, ELG1 repair inh inconclusive (no result: SMN2 splice enh)
N=c1c2c3c(sc2nc2n1CCCCC2)CCCCC3	Rab9 promoter act inconclusive, ELG1 genotoxic inconclusive, FLuc counter 17µM, NPC1 promoter act inconclusive, ELG1 repair inh inconclusive
COc1cccc(C2CC(c3c(-c4ccccc4)c4cc(Cl)ccc4[nH]c3=O)=NN2S(C)(=O)=O)c1OC (centres undefined)	ELG1 repair inh 23µM
O=C(c1cc(-c2ccccc2Cl)nc2ccccc12)N1CCOCC1	none (no result: SMN2 splice enh)
Cc1ccc(-n2ncc(-c3nnc(SCC(=O)NC4CCCC4)o3)c2N)cc1C	FLuc counter inconclusive, ELG1 repair inh 12µM
CCCc1cc(C(=O)NCc2ccco2)no1	Rab9 promoter act inconclusive, ELG1 genotoxic inconclusive, FLuc counter inconclusive, ELG1 repair inh inconclusive
CCOc1ccc(NC(N)=O)cc1	none

Screens: PubChem BioAssay, National Center for Advancing Translational Sciences (NCATS)
